This note sets out measurements from PubChem BioAssay (NCATS).

Each structure is given as a SMILES string. Results filed as inconclusive are left out. Active and inactive are the calls of the source. Calls come from the whole dose curve; as a rule, active = well fitted cell-killing curve with a large enough effect; inconclusive = small, poorly fitted or top-dose-only effect; inactive = flat fitted curve, though single readings scatter.

The first assay in a line: Cell Viability - LYMP2-009 (AID 968).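 For activity change, negative = viability loss: 0% = DMSO alone and the full-kill end = tetraoctylammonium bromide at 92 µM.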 Note: nearly all actives have a fitted effect of over 55% in size. Note: potency is the fitted concentration of half-maximal effect. The settings on record: LYMP2-009 lymphoblastoid cell viability; series mostly up to 92.2 µM; activity change, negative = viability loss: at the top concentration.
With `NC(=O)c1ncn([C@@H]2O[C@H](CO)[C@@H](O)[C@H]2O)n1`, the “activity change, negative = viability loss” value was -28.2% (inactive).

As to `CC12CCC(CC1)C(C)(C)O2`, the “activity change, negative = viability loss” value is -7.76% (inactive).

As for `CCCCCCCCCCCCOS(=O)(=O)O`, the Potency result was “inactive”.

Take `O=C1c2c(O)cccc2Cc2cccc(O)c21`: the “activity change, negative = viability loss” value was -8.91% (inactive).

With `[Cl][In]([Cl])[Cl]`, the “activity change, negative = viability loss” value was -3.14% (inactive).

Turning to `O=C1O[C@H]([C@@H](O)CO)C(O)=C1O`, the “activity change, negative = viability loss” value is -11.9% (inactive).

For `COc1ccccc1O`, the Potency entry was “inactive”.

As for `Cc1cc2nc3c(=O)[nH]c(=O)nc-3n(C[C@H](O)[C@H](O)[C@H](O)CO)c2cc1C`, the “activity change, negative = viability loss” value is -11.6% (inactive).

As for `Cc1c(O)cccc1C(=O)N[C@@H](CSc1ccccc1)[C@H](O)CN1C[C@H]2CCCC[C@H]2C[C@H]1C(=O)NC(C)(C)C`, the Potency is 50.1 µM (active).

Regarding `CCCCOC(=O)c1ccc(O)cc1`, the “activity change, negative = viability loss” value was -6.36% (inactive).

Turning to `CC1(C)[C@@H]2CC[C@@]1(C)C(=O)C2`, the “activity change, negative = viability loss” value was -7.39% (inactive).

Turning to `NCCNCCNCCN`, the “activity change, negative = viability loss” value was -19.4% (inactive).

With `Cc1cc(CC(=O)O)n(C)c1C(=O)c1ccc(Cl)cc1`, the “activity change, negative = viability loss” value is -6.23% (inactive).

Turning to `Nc1ccc(S(=O)(=O)Nc2nccs2)cc1`, the “activity change, negative = viability loss” value is -9.5% (inactive).

Take `C[C@]12C[C@H](O)[C@H]3[C@@H](CCC4=CC(=O)CC[C@@]43C)[C@@H]1CC[C@@H]2C(=O)CO`: the “activity change, negative = viability loss” value was -10.7% (inactive).

`Oc1cccc(O)c1`: the “activity change, negative = viability loss” value was -14.9% (inactive).

With `NCCNCCNCCNCCN`, the “activity change, negative = viability loss” value was -11.1% (inactive).

The next assay is described as follows: Cell Viability - LYMP2-011 (AID 969).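 For viability change, negative = cytotoxic: 0% = DMSO only and full inhibition = 92 µM tetraoctylammonium bromide.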 Note: nearly all actives have a fitted effect of over 60% in size. Note: potency is the fitted concentration of half-maximal effect. The note with it: LYMP2-011 lymphoblastoid cells viability; series mostly up to 92.2 µM; viability change, negative = cytotoxic: at the top concentration. The essentials: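 2500 cells/well in complete medium, compound-treated 24 h at 37 C. Viability read as intracellular ATP by CellTiter-Glo luminescence after 30 min at room temperature. AC50 from Hill fits of qHTS concentration-response data.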
Regarding `NC(=O)c1ncn([C@@H]2O[C@H](CO)[C@@H](O)[C@H]2O)n1`, the “viability change, negative = cytotoxic” value was -24.2% (inactive).

For the compound `CC12CCC(CC1)C(C)(C)O2`, the “viability change, negative = cytotoxic” value is -3.1% (inactive).

Regarding `CCCCCCCCCCCCOS(=O)(=O)O`, the Potency entry is “inactive”.

With `O=C1c2c(O)cccc2Cc2cccc(O)c21`, the “viability change, negative = cytotoxic” value was -10.1% (inactive).

In the case of `[Cl][In]([Cl])[Cl]`, the “viability change, negative = cytotoxic” value was 0.977% (inactive).

Turning to `O=C1O[C@H]([C@@H](O)CO)C(O)=C1O`, the “viability change, negative = cytotoxic” value is -7.5% (inactive).

In the case of `COc1ccccc1O`, the Potency result is “inactive”.

As for `Cc1cc2nc3c(=O)[nH]c(=O)nc-3n(C[C@H](O)[C@H](O)[C@H](O)CO)c2cc1C`, the “viability change, negative = cytotoxic” value was -4.29% (inactive).

In the case of `Cc1c(O)cccc1C(=O)N[C@@H](CSc1ccccc1)[C@H](O)CN1C[C@H]2CCCC[C@H]2C[C@H]1C(=O)NC(C)(C)C`, the Potency was 50.1 µM (active).

Take `CCCCOC(=O)c1ccc(O)cc1`: the “viability change, negative = cytotoxic” value is 1.47% (inactive).

Regarding `CC1(C)[C@@H]2CC[C@@]1(C)C(=O)C2`, the “viability change, negative = cytotoxic” value is -3.26% (inactive).

For the compound `NCCNCCNCCN`, the “viability change, negative = cytotoxic” value is -11.8% (inactive).

Regarding `Cc1cc(CC(=O)O)n(C)c1C(=O)c1ccc(Cl)cc1`, the “viability change, negative = cytotoxic” value is -0.616% (inactive).

Turning to `Nc1ccc(S(=O)(=O)Nc2nccs2)cc1`, the “viability change, negative = cytotoxic” value was -3.74% (inactive).

Take `C[C@]12C[C@H](O)[C@H]3[C@@H](CCC4=CC(=O)CC[C@@]43C)[C@@H]1CC[C@@H]2C(=O)CO`: the “viability change, negative = cytotoxic” value was -4.96% (inactive).

Regarding `Oc1cccc(O)c1`, the “viability change, negative = cytotoxic” value was -11.2% (inactive).

On to `NCCNCCNCCNCCN`, for which the “viability change, negative = cytotoxic” value is -5.13% (inactive).

A short description of another assay: Cell Viability - LYMP2-013 (AID 970).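 For activity change, negative = cytotoxic: 0% = DMSO only and full inhibition = tetraoctylammonium bromide control.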 Note: nearly all actives have a fitted effect of over 55% in size. Note: potency is the fitted concentration of half-maximal effect. The note with it: LYMP2-013 lymphoblastoid cells viability; series mostly up to 92.2 µM; activity change, negative = cytotoxic: at the top concentration. The essentials: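 Human lymphoblastoid LYMP2-013 cells, 2500/well, treated 24 h at 37 C in complete medium; viability as intracellular ATP by CellTiter-Glo luminescence after 30 min. AC50 from Hill fits of qHTS concentration-response.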
On to `NC(=O)c1ncn([C@@H]2O[C@H](CO)[C@@H](O)[C@H]2O)n1`, for which the “activity change, negative = cytotoxic” value is -20.7% (inactive).

In the case of `CC12CCC(CC1)C(C)(C)O2`, the “activity change, negative = cytotoxic” value is -4.65% (inactive).

Take `CCCCCCCCCCCCOS(=O)(=O)O`: the Potency result was “inactive”.

Turning to `O=C1c2c(O)cccc2Cc2cccc(O)c21`, the “activity change, negative = cytotoxic” value was -7.94% (inactive).

As for `[Cl][In]([Cl])[Cl]`, the “activity change, negative = cytotoxic” value is -5.06% (inactive).

As for `O=C1O[C@H]([C@@H](O)CO)C(O)=C1O`, the “activity change, negative = cytotoxic” value was -4.25% (inactive).

In the case of `COc1ccccc1O`, the Potency entry is “inactive”.

`Cc1cc2nc3c(=O)[nH]c(=O)nc-3n(C[C@H](O)[C@H](O)[C@H](O)CO)c2cc1C`: the “activity change, negative = cytotoxic” value was -11.1% (inactive).

Take `Cc1c(O)cccc1C(=O)N[C@@H](CSc1ccccc1)[C@H](O)CN1C[C@H]2CCCC[C@H]2C[C@H]1C(=O)NC(C)(C)C`: the Potency was 50.1 µM (active).

For the compound `CCCCOC(=O)c1ccc(O)cc1`, the “activity change, negative = cytotoxic” value is -2.19% (inactive).

For the compound `CC1(C)[C@@H]2CC[C@@]1(C)C(=O)C2`, the “activity change, negative = cytotoxic” value was -8.45% (inactive).

On to `NCCNCCNCCN`, for which the “activity change, negative = cytotoxic” value is -6.89% (inactive).

In the case of `Cc1cc(CC(=O)O)n(C)c1C(=O)c1ccc(Cl)cc1`, the “activity change, negative = cytotoxic” value was 2.26% (inactive).

With `Nc1ccc(S(=O)(=O)Nc2nccs2)cc1`, the “activity change, negative = cytotoxic” value is 1.8% (inactive).

As for `C[C@]12C[C@H](O)[C@H]3[C@@H](CCC4=CC(=O)CC[C@@]43C)[C@@H]1CC[C@@H]2C(=O)CO`, the “activity change, negative = cytotoxic” value is -13.7% (inactive).

Turning to `Oc1cccc(O)c1`, the “activity change, negative = cytotoxic” value is -4.06% (inactive).

On to `NC(=O)N/N=C/c1ccc([N+](=O)[O-])o1`, for which the “activity change, negative = cytotoxic” value was -18.2% (inactive).

For `NCCNCCNCCNCCN`, the “activity change, negative = cytotoxic” value was -3.71% (inactive).

Another assay in a line: Cell Viability - LYMP2-015 (AID 971).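 Note: 0% = DMSO only and full effect = 92 µM tetraoctylammonium bromide; nearly all actives have a fitted effect of over 55% in size.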 The note with it: LYMP2-015 lymphoblastoid cell viability; series mostly up to 92.2 µM; activity change, negative = lower viability: at the top concentration. The essentials:
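LYMP2-015 human lymphoblastoid cells (2500/well) in complete medium, compound-treated 24 h at 37 C; viability read as cellular ATP by CellTiter-Glo luminescence after 30 min at room temperature. AC50 from Hill-equation fits of qHTS concentration-response data.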
Consider `NC(=O)c1ncn([C@@H]2O[C@H](CO)[C@@H](O)[C@H]2O)n1`, for which the “activity change, negative = lower viability” value is -29.4% (inactive).

Turning to `CC12CCC(CC1)C(C)(C)O2`, the “activity change, negative = lower viability” value was -11.8% (inactive).

As for `CCCCCCCCCCCCOS(=O)(=O)O`, the compound was classed as inactive.

Consider `O=C1c2c(O)cccc2Cc2cccc(O)c21`, for which the “activity change, negative = lower viability” value is -17.4% (inactive).

As to `[Cl][In]([Cl])[Cl]`, the “activity change, negative = lower viability” value is -2.57% (inactive).

Take `O=C1O[C@H]([C@@H](O)CO)C(O)=C1O`: the “activity change, negative = lower viability” value is -23.6% (inactive).

Turning to `COc1ccccc1O`, the call was inactive.

As to `Cc1cc2nc3c(=O)[nH]c(=O)nc-3n(C[C@H](O)[C@H](O)[C@H](O)CO)c2cc1C`, the “activity change, negative = lower viability” value is -15.7% (inactive).

Consider `CCCCOC(=O)c1ccc(O)cc1`, for which the “activity change, negative = lower viability” value is 2.22% (inactive).

In the case of `CC1(C)[C@@H]2CC[C@@]1(C)C(=O)C2`, the “activity change, negative = lower viability” value is -13.6% (inactive).

Consider `NCCNCCNCCN`, for which the “activity change, negative = lower viability” value is -0.243% (inactive).

`Cc1cc(CC(=O)O)n(C)c1C(=O)c1ccc(Cl)cc1`: the “activity change, negative = lower viability” value was -0.167% (inactive).

For the compound `Nc1ccc(S(=O)(=O)Nc2nccs2)cc1`, the “activity change, negative = lower viability” value was -23.4% (inactive).

Turning to `C[C@]12C[C@H](O)[C@H]3[C@@H](CCC4=CC(=O)CC[C@@]43C)[C@@H]1CC[C@@H]2C(=O)CO`, the “activity change, negative = lower viability” value was -14.5% (inactive).

Take `Oc1cccc(O)c1`: the “activity change, negative = lower viability” value is -27.8% (inactive).

In the case of `NCCNCCNCCNCCN`, the “activity change, negative = lower viability” value was -16.3% (inactive).

The nature of the next assay: Cell Viability - LYMP2-017 (AID 972). For activity change, negative = cytotoxicity: % is set by controls: 0 for no effect and ±100 for the full control effect. Note: nearly all actives have a fitted effect of over 55% in size. Note: potency is the fitted concentration of half-maximal effect. The note with it: LYMP2-017 lymphoblastoid cell viability; series mostly up to 92.2 µM; activity change, negative = cytotoxicity: at the top concentration. In outline: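 LYMP2-017 human lymphoblastoid cells (2500/well) settled 5 hr at 37 C, then exposed to compound 24 hr at 37 C in complete medium. Viability taken as intracellular ATP by CellTiter-Glo luminescence after 30 min at RT; AC50 from Hill fits.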
With `NC(=O)c1ncn([C@@H]2O[C@H](CO)[C@@H](O)[C@H]2O)n1`, the “activity change, negative = cytotoxicity” value is -25.1% (inactive).

Consider `CC12CCC(CC1)C(C)(C)O2`, for which the “activity change, negative = cytotoxicity” value was -5.85% (inactive).

Turning to `CCCCCCCCCCCCOS(=O)(=O)O`, the Potency result was “inactive”.

For `O=C1c2c(O)cccc2Cc2cccc(O)c21`, the “activity change, negative = cytotoxicity” value was -8.3% (inactive).

For `[Cl][In]([Cl])[Cl]`, the “activity change, negative = cytotoxicity” value is -13.3% (inactive).

Take `COc1ccccc1O`: the Potency result is “inactive”.

Turning to `Cc1cc2nc3c(=O)[nH]c(=O)nc-3n(C[C@H](O)[C@H](O)[C@H](O)CO)c2cc1C`, the “activity change, negative = cytotoxicity” value is 0.424% (inactive).

For the compound `Cc1c(O)cccc1C(=O)N[C@@H](CSc1ccccc1)[C@H](O)CN1C[C@H]2CCCC[C@H]2C[C@H]1C(=O)NC(C)(C)C`, the Potency was 50.1 µM (active).

In the case of `CCCCOC(=O)c1ccc(O)cc1`, the “activity change, negative = cytotoxicity” value is 0.847% (inactive).

Turning to `CC1(C)[C@@H]2CC[C@@]1(C)C(=O)C2`, the “activity change, negative = cytotoxicity” value is 1.3% (inactive).

Take `NCCNCCNCCN`: the “activity change, negative = cytotoxicity” value was -13.3% (inactive).

On to `Cc1cc(CC(=O)O)n(C)c1C(=O)c1ccc(Cl)cc1`, for which the “activity change, negative = cytotoxicity” value is -0.581% (inactive).

On to `Nc1ccc(S(=O)(=O)Nc2nccs2)cc1`, for which the “activity change, negative = cytotoxicity” value was -27.2% (inactive).

As for `C[C@]12C[C@H](O)[C@H]3[C@@H](CCC4=CC(=O)CC[C@@]43C)[C@@H]1CC[C@@H]2C(=O)CO`, the “activity change, negative = cytotoxicity” value was -20.8% (inactive).

As for `Oc1cccc(O)c1`, the “activity change, negative = cytotoxicity” value is -18.3% (inactive).

On to `NCCNCCNCCNCCN`, for which the “activity change, negative = cytotoxicity” value is -19.5% (inactive).
